Bioassay records: PubChem BioAssay, National Center for Advancing Translational Sciences (NCATS)
SW480 rereplic – induces DNA re-replication in SW480 colon adenocarcinoma cells; SW480 DNA re-replication, Hoechst DNA content imaging, 48 h; AID 624297; 340,000 compounds, 1.8% hits; Potency, µM (highest dose often 46.1 µM), hits mostly activators; note: nearly all actives have a fitted effect of over 55% in size
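Hoechst fluorescence of nuclei (405 nm excitation, 500-530 nm emission) measured by plate-scanning imager after 48 hr compound exposure at 37 C; re-replication scored as increased number of nuclei with elevated intensity.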
MCF10A rereplic – induces DNA re-replication in MCF 10a normal breast cells; MCF 10A DNA re-replication, Hoechst nuclear intensity, 48 h; Potency, µM (titrated, usually from 46.1 µM), usual class: activators; 350,000 compounds, 2.9% hits; note: nearly all actives have a fitted effect of over 50% in size
KB-3-1 tox – kills parental KB-3-1 adenocarcinoma cells | KB-3-1 viability, CellTiter-Glo ATP luminescence, 72 h | AID 1347075 | Potency, µM (titrated, usually from 46.1 µM), hits mostly cytotoxic | 400,000 compounds, 1.4% hits; note: nearly all actives have a fitted effect of over 60% in size
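72 h, 37 °C compound treatment of KB-3-1 parental cells; CellTiter-Glo added, 10 min, luminescence read. Data corrected against DMSO-only plates and normalized before curve fitting.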
12-LOX inh – blocks human arachidonate 12S-lipoxygenase | P18054 | purified 12hLO, xylenol orange hydroperoxide absorbance | Potency, µM (series often up to 108 µM), actives largely listed as inhibitors | 580,000 compounds, 1.1% hits
Target sequence (P18054 whole entry, looked up): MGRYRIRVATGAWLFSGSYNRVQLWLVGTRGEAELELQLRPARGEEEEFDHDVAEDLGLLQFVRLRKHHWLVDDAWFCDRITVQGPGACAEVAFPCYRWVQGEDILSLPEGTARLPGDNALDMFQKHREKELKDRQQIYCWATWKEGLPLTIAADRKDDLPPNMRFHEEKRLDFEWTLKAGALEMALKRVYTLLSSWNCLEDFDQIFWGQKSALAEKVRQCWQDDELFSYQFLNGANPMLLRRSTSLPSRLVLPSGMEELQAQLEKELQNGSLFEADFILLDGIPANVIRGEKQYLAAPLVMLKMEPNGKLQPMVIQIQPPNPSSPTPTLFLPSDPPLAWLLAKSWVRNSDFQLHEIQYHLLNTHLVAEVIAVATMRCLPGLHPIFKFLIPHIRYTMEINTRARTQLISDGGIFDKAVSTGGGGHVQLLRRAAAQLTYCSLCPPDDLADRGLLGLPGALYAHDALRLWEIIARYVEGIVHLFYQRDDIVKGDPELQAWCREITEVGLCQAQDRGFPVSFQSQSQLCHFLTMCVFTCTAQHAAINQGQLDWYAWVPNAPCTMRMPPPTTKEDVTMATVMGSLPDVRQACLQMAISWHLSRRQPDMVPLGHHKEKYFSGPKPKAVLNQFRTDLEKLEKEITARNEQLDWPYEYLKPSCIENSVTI
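Purified human 12hLO at 150 nM in 25 mM Hepes, 0.01% Triton X-100, pH 7.0, preincubated 15 min at room temperature with compound. Reaction started with 40 uM arachidonic acid, 30 min at room temperature. Hydroperoxide measured by Fe-xylenol orange, 573/405 nm absorbance ratio.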
KB-V1 MDR tox – KB-V1 MDR subline cytotoxicity. Potency, µM (titrated, usually from 46.1 µM), hits mostly cytotoxic. 400,000 compounds, 3.4% hits. KB-V1 MDR cells viability, CellTiter-Glo, 72 h; note: nearly all actives have a fitted effect of over 60% in size
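KB-V1, DMEM (no phenol red) + 10% FBS; cpd pin-transferred, titration series; 72 h, 37 degrees C; CellTiter-Glo, luminescence. Data normalized, curve-fit.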
PINK1 expr mod – PINK1 expression modulation | 410,000 compounds, 0.2% hits | PINK1 immunofluorescence, high-content cytometry, 24 h | AID 624263 | Potency, µM (top dose mostly 76.6 µM), hits mostly activators; active = well fitted activation curve with a large enough effect; inconclusive = small, poorly fitted or top-dose-only effect; cell line not stated here; note: nearly all actives have a fitted effect of over 65% in size
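Stable cell line, 250 cells/well, 12 h attachment; compounds pinned at 5 concentrations, 24 h; CCCP control. Fixed with nuclear dye, primary antibodies 12 h at 10 degrees C, secondary plus cell stain; laser-scanning cytometer read.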
Hits are given with their value; - = inactive; ? = inconclusive; . = no result given. Hits are enriched below; roughly 5.8% of the tested compounds scored in any of these assays. Unless noted, calls come from the whole dose curve; as a rule, active = well fitted curve in the direction sought with a large enough effect; inconclusive = small, poorly fitted or top-dose-only effect, or another doubt; inactive = no such curve, though single readings can be large; an effect the other way counts as inactive or inconclusive.

SMILES	SW480 rereplic	MCF10A rereplic	KB-3-1 tox	12-LOX inh	KB-V1 MDR tox	PINK1 expr mod
CCc1ccc(NC(=O)CSc2ccc(-c3ccccn3)nn2)cc1	-	12µM	?	-	-	-
O=C(NNc1ccc([N+](=O)[O-])cc1)c1ccccc1Cl	-	-	-	-	?	-
COc1ccc(C)cc1-n1nnnc1SCC(=O)Nc1cccnc1Cl	-	-	-	-	13µM	-
Cc1cccc(C)c1Nc1n[nH]c(=S)s1	.	.	?	?	-	-
CCOC(=O)Cc1c(C)nc2c(-c3ccc(Cl)cc3)c(C)nn2c1C	?	23µM	-	-	?	-
CCC(=O)Oc1ccc2c(=O)c(Oc3cccc(OC)c3)c(C(F)(F)F)oc2c1	.	.	.	-	.	.
CSc1ccc(/C=C(\C#N)C(=O)Nc2ccc(C)cc2)cc1	.	.	.	-	.	.
CCCCCCCCC/C=N/NC(=S)NC1CCCCC1	.	.	.	28.2µM	.	.
O=S(=O)(NCC1OCCc2ccccc21)c1ccc(S(=O)(=O)N2CCOCC2)cc1 (centres undefined)	-	-	-	-	21µM	-
Cn1cc(Br)c(C(=O)Nc2sc3c(c2C#N)CCC3)n1	-	-	-	-	-	-
CN(C)c1nc(-c2ccncc2)nc2c1CCN(C(=O)c1ccn[nH]1)C2	.	.	.	-	.	.
CC(=O)O[C@]1(C(C)=O)CC[C@H]2[C@@H]3C[C@H](C)C4=CC(=O)CC[C@]4(C)[C@H]3CC[C@@]21C	?	?	-	-	?	32µM
Cn1c(N)c(-c2csc(NC3CC3)n2)c(=O)n(C)c1=O	.	.	.	7.9µM	.	.
Cc1cc(C(=O)NCCCOC(C)C)c2c(C3CCCN3)noc2n1 (centres undefined)	.	.	.	14µM	.	.
COc1ccc(-c2noc3c2-c2nc(-c4ccccc4C)sc2CC3)cc1	21µM	?	18µM	-	?	-
CC(C)=CCc1c2c(c3occ(-c4ccc(O)cc4)c(=O)c3c1O)C=CC(C)(C)O2	-	?	?	?	?	-
Cc1cc2c(C)cc(=O)[nH]c2cc1NC(=O)CCl	21µM	12µM	?	?	?	-
C=CCn1c(O)c(N=NC(=S)Nc2cccc(OC)c2)c2ccccc21	-	-	2.3µM	-	?	-
O=C(Nc1cccc(S(=O)(=O)N2CCOCC2)c1)c1ccc(OCc2cn3ccccc3n2)cc1	.	.	.	-	.	.
CC1=C[C@@H](CNCc2ccccc2O)[C@H](C(C)C)C[C@H]1Cc1nc2c(C)cccc2[nH]1	.	.	.	63.1µM	.	.
CN(C)c1cccc(C(=O)NC2CCN(c3cc(-c4ccccc4)[nH]n3)C2)c1 (centres undefined)	.	.	.	-	.	.
O=C(Cn1ccc2ccc(Cl)cc21)N1CCCCCC1	.	.	.	-	.	.
COc1ccc(-c2ccc3oc(-c4ccsc4)cc(=O)c3c2)cn1	2.9µM	-	-	-	-	-
Cc1c(CC(=O)NCc2ccccc2)c(=O)oc2c(C)c(O)ccc12	.	.	13µM	-	?	-
COc1ccc(CCNC(=O)c2ccc(CN3CCC(Cc4ccccc4)CC3)cc2)cc1	-	-	-	-	9.2µM	-
SMILES	SW480 rereplic	MCF10A rereplic	KB-3-1 tox	12-LOX inh	KB-V1 MDR tox	PINK1 expr mod
Cc1nc2ccc(NC(=O)CC3CC4CCC3C4)cc2s1 (centres undefined)	.	.	.	-	.	.
CCCC(=O)Nc1cccc2c1CCCC2	-	-	-	-	-	-
Cc1ccc(C2=NOC(=O)/C2=C\c2ccc(C)o2)cc1	?	16µM	-	16µM	-	-
Nc1c(C(=O)NCc2ccco2)nnn1CC(=O)Nc1ccccc1	-	?	-	-	-	-
COC(=O)c1ccc(N2CCC(c3cc(-c4ccc(OC)cc4)n[nH]3)CC2)c([N+](=O)[O-])c1	-	-	-	-	?	-
O=C1c2ccccc2C(=O)N1OS(=O)(=O)c1ccc(F)cc1	-	-	-	?	-	-
COc1cc(C(=O)Nc2ccc(Br)cc2C(=O)c2cc(OC)c(OC)c(OC)c2)cc(OC)c1OC	16µM	21µM	?	-	?	-
Cc1ccc(C(=O)Nc2ccc3c(c2)OCCO3)o1	-	-	-	-	20.6µM	-
C/C(=N\Nc1ccc(C)c(Cl)c1)c1ccncc1	-	-	-	45µM	-	-
CCc1nncn1C1CCN(S(=O)(=O)c2cccc(OC)c2)CC1	.	.	.	79.4µM	.	.
O=C(COC(=O)Cc1ccc(Br)cc1)NCc1ccccc1	.	.	-	-	-	-
CCCc1ccc(C(C)NC(=O)C2CC2C)cc1 (centres undefined)	.	.	.	-	.	.
Cc1cc(NC(=O)CSc2nc(C(C)C)nc3ccccc23)no1	?	25.9µM	?	-	?	-
Cc1ccc2nc(-c3ccc(C)c(NC(=O)c4ccc5c(c4)OCO5)c3)oc2c1	.	.	.	-	.	.
Fc1ccc(/C=N/Nc2ccc(F)cc2)cc1	.	.	.	2.2µM	.	.
O=C(Nc1ccc(F)cc1)c1nc2ccccc2nc1N1CCOCC1	.	.	.	-	.	.
Cc1ccc(CN(C(=O)c2cc(=O)c3cc(Cl)c(C)cc3o2)c2ccccn2)o1	.	.	.	25µM	.	.
COCCn1c(SCC(=O)Nc2ccc(S(=O)(=O)N3CCOCC3)cc2)nc2ccccc21	-	-	-	-	5.2µM	-
CN(C)c1ccc(/C=C2\C(=O)/C(=C/c3ccc(N(C)C)cc3)c3ccccc32)cc1	.	.	-	.	-	-
Cc1cc2nc(CSCC(=O)Nc3ccccc3)cc(=O)n2o1	.	.	.	-	.	.
CCc1ccc2n(-c3ccc(OC)cc3)c([S-])c(C(=O)Nc3cc(C)cc(C)c3)[n+]2c1	-	?	-	-	-	-
CC(=O)N1CCN(C(=O)c2ccc3c(ccn3Cc3ccccc3)c2)CC1	.	.	.	-	.	.
CCc1ccccc1NC(=O)CN(C)C(=O)COc1ccc2oc3c(c2c1)CCCC3	.	.	.	-	.	.
O=C(Nc1ccc(Cl)cc1)N1CCC2(CC1)CCN(Cc1cccs1)c1ccccc1O2	.	.	.	-	.	.
O=C(NCc1ccc2c(c1)OCO2)c1nc(-c2ccsc2)c2ccccn12	.	.	.	-	.	.
SMILES	SW480 rereplic	MCF10A rereplic	KB-3-1 tox	12-LOX inh	KB-V1 MDR tox	PINK1 expr mod
Cc1cccc(OCC(=O)N2CCC3(CC2)NC(=O)N(c2cccc(F)c2)N3)c1	.	.	.	2.2µM	.	.
CCCOc1ccc2nc(NC(=O)OC)[nH]c2c1	2.91µM	4.61µM	.	-	.	.
Cc1ccccc1-c1nc(CS(=O)(=O)CC(=O)NCc2ccccc2Br)c(C)o1	.	.	.	-	.	.
Cc1ccc(C(=O)N2CC(=O)Nc3ccc(C)cc3C2c2ccccc2)cc1 (centres undefined)	-	-	-	-	-	-
Cc1cc(-c2[nH]c3ccccc3c2C=O)c(C)s1	.	.	.	-	.	.
COc1cc(OC)cc(C(=O)NCC(=O)Nc2ccc(-c3ccccc3)cc2)c1	8.2µM	4.61µM	?	-	-	-
CSc1nc2ccc(S(=O)(=O)N3CCOCC3)cc2s1	-	-	-	-	-	.
COc1ccccc1N1CCN(C(=O)c2sc3ncnc(N4CCN(c5ccccn5)CC4)c3c2C)CC1	-	18µM	?	.	23µM	-
